# Bioassay records deposited in PubChem BioAssay by National Center for Advancing Translational Sciences (NCATS).
# Pf Dd2 inh = inhibitors of Plasmodium falciparum Dd2 growth | AID 1347417 | Potency, µM (series often up to 28.9 µM), for inactives: top-dose activity, negative = inhibition, actives largely listed as inhibitors | hit rate 4.3% among 120,000 | P. falciparum Dd2 growth, SYBR Green, 72 h; active = well fitted inhibition curve with a large enough effect;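 also: plate controls were DMSO vehicle for no effect and reference drug for full effect; nearly all actives have a fitted effect of over 65% in size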
#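 Infected erythrocytes (Dd2, 0.3% parasitemia, 2.5% hematocrit final) are added to compound in RPMI-1640/Albumax II medium, grown 72 h at 37C in low oxygen, then lysed with saponin/Triton-X containing SYBR Green and read by fluorescence.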
# An asterisk follows results filed as active; i = inactive; [ ] = another dose, or the depositor's remark. This is one part of a sample in which hits are shown more often than they occur. Potency is read from the fitted curve at half-maximal effect.
SMILES,Pf Dd2 inh
CC(C)c1noc(-c2cccn3c(CNC(=O)Cc4ccccc4Cl)nnc23)n1,i
O=C(CCn1ccn2nc3c(c2c1=O)CCCC3)NCCc1cccs1,i
COc1ccc(NC(=O)N(C)CC2CCOCC2)cc1Cl,-17%
Cn1ccc2c(C(=O)NCc3cccnc3)nc(-c3cccnc3)cc21,26%[44.1 µM]
Cc1cc2c(SCC(=O)N3CC[C@@](C)(O)[C@@H](O)C3)ncnc2s1,-19%
Cn1c(CCNC(=O)C2CCN(c3cn[nH]c(=O)c3)C2)nc2ccccc21 (configuration not stated),i
Cc1cccc(C(=O)Nc2ccc3ncnc(N4CCCCC4)c3c2)c1,i
CN(C)C(=O)c1cccnc1OC1CCN(C(=O)c2ccncc2)CC1,-14%
COc1ccc(F)c(CN2C[C@@H](C(=O)O)C[C@@H](C(=O)NCc3ccccn3)C2)c1,1%
Cc1cc(-c2cnc(Nc3ccc(F)cc3)c3c2CCO3)ccn1,i
COc1ccc(CCC(=O)N2CCCCCC2c2nnc(-c3ccccc3)o2)cc1 (configuration not stated),-1%
Oc1ccccc1-c1cc(C2=CCOCC2)c2cncn2c1,1.3µM*
COC(=O)c1c(-c2ccc(Cl)cc2)noc1N1CCN(c2ccc(C(C)=O)cc2)CC1,2%
CCOCCCNC(=O)CN1CC2CC(C1)[C@H]1CCCC(=O)N1C2 (some centres not stated),-5%
COc1ccc(CNC(=O)CSc2ncc3c(n2)-c2ccc(Cl)cc2N(Cc2ccc(F)cc2)S3(=O)=O)cc1OC,11µM*
CCOC(=O)c1cnc2c(ccc3ccccc32)c1Nc1ccc(OC)cc1OC,0%
O=[S+]1([O-])NCC2(CCN(Cc3cncs3)CC2)Nc2ccccc21,-11%
CC(C)N1CCC(OCCCNC(=O)CN2CCCc3nc(C4CC4)ncc3C2=O)CC1,10%
O=C1c2[nH]nc(-c3ccccc3O)c2C(c2cccc(Cl)c2)N1Cc1cccnc1 (configuration not stated),i
CCC(NCc1cn(CCC(N)=O)c2ccccc12)c1cccs1 (configuration not stated),-24%
O=C(NCc1cc(F)ccc1F)C1Cn2cccc2C(=O)N1Cc1ccccc1 (configuration not stated),-12%
COc1ccc(NC(=O)Cn2ccn3nc(-c4ccccc4)c(CO)c3c2=O)cc1,16%
COC(=O)c1cn([C@H]2CO[C@H]3[C@@H]2OC[C@@H]3NC(=O)c2ccc(N(C)C)cc2)nn1,i
COCCn1nc2n(c1=O)CCN(C(=O)Cc1ccc(OC)c(OC)c1)CC2,23%
CCOc1ccc(NC(=O)c2c(NCc3ccc(C)o3)sc3c2CCCCC3)cc1,11µM*
SMILES,Pf Dd2 inh
COC1CCN(C(=O)Cc2c[nH]c3ncc(-c4cnn(C)c4)cc23)CC1,i
Cn1ccc(NC(=O)[C@@H]2C[C@@H](c3ccc(F)cc3)N(Cc3ccccc3)C2)n1,13µM*
CN(Cc1cccnc1)c1ccc2ncc(Nc3ccc(F)cc3)n2n1,-18%[44.1 µM]
CC(=O)Nc1ccc(CN2CCC3(CC2)CC(c2cccnc2)=NO3)cc1,-8%
COCCn1c(=O)c2c(n1Cc1ccccc1)CN(C(=O)COc1ccccc1)CC2,i
COc1ccc(-c2noc(-c3cccn3CC(=O)Nc3ccc(F)cc3)n2)cc1F,3.2µM*
CCC(=O)N1CCCCCCn2c(nnc2-c2ccc(F)cc2)CC1,-8%
CCCOc1cccc(C2c3c(-c4ccccc4O)n[nH]c3C(=O)N2Cc2ccco2)c1 (configuration not stated),5.6µM*
COCc1noc([C@@H]2CN(Cc3cccc(C#N)c3)C[C@H]2COC)n1,9%
Cc1cccc(-c2nocc2CCC(=O)NC2CCN(Cc3ccccc3)CC2)c1,i
O=C(Cc1ccc(Cl)cc1)NC1CCN(c2cc(-c3ccc(F)cc3)[nH]n2)C1 (configuration not stated),-26%
O=C(CCc1c[nH]c2ccccc12)N1CCC(Oc2ncccc2C(=O)N2CCOCC2)C1 (configuration not stated),i
O=C(CSc1nnc(-c2ccc(Cl)cc2)c(-c2ccc(Cl)cc2)n1)NC1CCCC1,i
CCOc1cccc(-c2nc(C(=O)Nc3ccc(OC)cc3)cs2)c1,24%
COc1ccccc1-c1ccnc(N[C@H]2CO[C@H]3[C@@H]2OC[C@@H]3NS(=O)(=O)c2ccc(NC(C)=O)cc2)n1,i
CC1=C[C@@H](CNC(=O)C2CCCCC2)[C@H](C(C)C)C[C@H]1CC(=O)NCc1cccnc1,-22%[44.1 µM]
CCCNC(=O)N1CC(Oc2cccc(-c3nc(-c4ccccc4)no3)c2)C1,2µM*
O=C1CCN(S(=O)(=O)c2ccccc2)CCCNCCN1,1%
CN(CCc1ccccn1)C(=O)C1CCCN(S(=O)(=O)c2ccccc2)CCC(=O)NCC1 (configuration not stated),12%
Cc1ccc(CCNC(=O)c2cc(Nc3ccc(C)c(C)c3)nc3ccccc23)cc1,-2%
CC(=O)NC1(C)CCCN(Cc2cccc(-c3ccccc3)c2)C1 (configuration not stated),8.9µM*
CC(C)n1ccnc1C1CCCN(S(=O)(=O)c2ccccc2Cl)C1 (configuration not stated),i
CC[C@H]1CN(C(=O)C2CC2)CC[C@H]1CC(=O)NC1CC1,47%[44.1 µM]
CCCCN1C(=O)C(O)(CC(=O)c2ccc(C(C)(C)C)cc2)c2ccccc21 (configuration not stated),1.3µM*
COc1ccccc1NC(=O)CSc1nc(-c2ccc(C(C)(C)C)cc2)c(C#N)c(=O)[nH]1,10µM*
SMILES,Pf Dd2 inh
COCc1nc(CCNC(=O)C(C)c2ccccc2)no1 (configuration not stated),40%
CN(CCC(O)c1ccccc1)Cc1cn(-c2ccccc2)nn1 (configuration not stated),8.9µM*
CC(C)(C)CC(=O)N1CC[C@H]2CC(=O)N(CCN3CCNC3=O)CC[C@H]2C1,-4%[44.1 µM]
CN(Cc1cn[nH]c1-c1ccc(F)cc1)C(=O)c1ccccc1C1CCNC1 (configuration not stated),-5%
Cc1ccc(OCC(=O)N2CC3CC(C2)[C@H]2CCCC(=O)N2C3)cc1 (some centres not stated),4%
CCCCOc1c(CNC(C)c2ncccc2C)cccc1OC (configuration not stated),5.6µM*
COC(=O)c1c(NC(=O)c2cc(OC)c(OC)c(OC)c2Br)sc2c1CCC(C)C2 (configuration not stated),62%
CC(=O)N1CCc2nn(CC(=O)Nc3cccc(Br)c3)c(=O)cc2C1,-19%
O=S(=O)(Cc1ccccc1)NCc1cccnc1Oc1ccccc1,-7%
CC(C)c1ccc(-n2cc(CN3CCCC(O)(CN(C)C)C3)cn2)cc1 (configuration not stated),6.3µM*
O=C1CCN(S(=O)(=O)c2ccccc2)CCCN(Cc2ccccc2)CCN1,8.9µM*
CNc1ccc(C)cc1C(=O)NC(C(=O)O)c1c(C)n[nH]c1C (configuration not stated),26%
